According to PubChem BioAssay AID1159580 (chemical genetic matrix, 2015):
Where “and” joins values, the source holds several entries; their conditions need not be identical. Equal entries are not always repeated. In all, about 5,500 compounds went through this assay and about 2,000 (36%) were called active. Another 18% or so got no clear call; they are omitted. The list shows a part of the results. Values without a mark were called inactive. Cut-off read from the data, not from the text of the source: active = normalized growth mostly below about 0.91 (no sharp cut-off); inconclusive = no clear call, values can overlap the other calls; inactive = mostly above about 0.92.

Experiment: chemical genetic growth profiling, strain panel (AID 1159580);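 note: tested at 20 µM; growth read once vehicle control cultures reached saturation at 30 °C; 1 = growth at the plate median or of vehicle wells; lower values mean less growth of the strain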
Conditions: S. cerevisiae deletion strains, growth OD

O=c1[nH]c2ccccc2n1C1CCN(CCCC(c2ccc(F)cc2)c2ccc(F)cc2)CC1
normalized growth (locus YAL013W, strain DEP1, stronger effect = lower value): 1.01 and 0.995 | normalized growth (locus YAL021C, strain ccr4, stronger effect = lower value): 0.839 (active) | normalized growth (locus YAL026C, strain drs2, stronger effect = lower value): 0.948 | normalized growth (locus YAL030W, strain snc1, stronger effect = lower value): 0.963 | normalized growth (locus YAL040C, strain CLN3, stronger effect = lower value): 1.03 | normalized growth (locus YBL061C, strain skt5, stronger effect = lower value): 0.967 | normalized growth (locus YBR009C, strain hhf1, stronger effect = lower value): 0.875 (active) | normalized growth (locus YBR021W, strain FUR4, stronger effect = lower value): 0.969 | normalized growth (locus YBR023C, strain chs3, stronger effect = lower value): 0.918 | normalized growth (locus YBR171W, strain sec66, stronger effect = lower value): 1.03 | normalized growth (locus YBR229C, strain ROT2, stronger effect = lower value): 0.948 | normalized growth (locus YBR231C, strain swc5, stronger effect = lower value): 0.92 | normalized growth (locus YBR279W, strain paf1, stronger effect = lower value): 0.953 | normalized growth (locus YCL011C, strain gbp2, stronger effect = lower value): 0.93 | normalized growth (locus YCL016C, strain dcc1, stronger effect = lower value): 0.95 | normalized growth (locus YCL029C, strain bik1, stronger effect = lower value): 0.986 | normalized growth (locus YCL061C, strain MRC1 (second series), stronger effect = lower value): 1.01 | normalized growth (locus YCL061C, strain MRC1, stronger effect = lower value): 0.95 | normalized growth (locus YCL069W, strain vba3, stronger effect = lower value): 1 | normalized growth (locus YCR088W, strain abp1, stronger effect = lower value): 1 | normalized growth (locus YDL005C, strain med2, stronger effect = lower value): 1.01 | normalized growth (locus YDL035C, strain GPR1, stronger effect = lower value): 0.968 | normalized growth (locus YDL040C, strain nat1, stronger effect = lower value): 1.01 | normalized growth (locus YDL074C, strain BRE1, stronger effect = lower value): 0.904 | normalized growth (locus YDL101C, strain DUN1, stronger effect = lower value): 0.978 | normalized growth (locus YDL134C, strain PPH21, stronger effect = lower value): 0.972 | normalized growth (locus YDL185W, strain tfp1, stronger effect = lower value): 0.997 | normalized growth (locus YDL192W, strain arf1, stronger effect = lower value): 1 | normalized growth (locus YDR001C, strain nth1, stronger effect = lower value): 1.02 | normalized growth (locus YDR069C, strain doa4, stronger effect = lower value): 0.854 (active) | normalized growth (locus YDR101C, strain arx1, stronger effect = lower value): 1 | normalized growth (locus YDR137W, strain rgp1, stronger effect = lower value): 1.26 [resistant] (active) | normalized growth (locus YDR150W, strain NUM1, stronger effect = lower value): 0.973 | normalized growth (locus YDR159W, strain sac3, stronger effect = lower value): 0.92 | normalized growth (locus YDR162C, strain NBP2, stronger effect = lower value): 0.975 | normalized growth (locus YDR195W, strain ref2): 1.05 | normalized growth (locus YDR297W, strain sur2, stronger effect = lower value): 0.959 | normalized growth (locus YDR318W, strain mcm21, stronger effect = lower value): 0.975 | normalized growth (locus YDR334W, strain swr1, stronger effect = lower value): 1.01 | normalized growth (locus YDR335W, strain msn5, stronger effect = lower value): 0.959 | normalized growth (locus YDR363W, strain ESC2, stronger effect = lower value): 0.989 | normalized growth (locus YDR388W, stronger effect = lower value): 0.838 (active) | normalized growth (locus YDR392W, strain spt3, stronger effect = lower value): 0.646 (active) | normalized growth (locus YDR502C, strain sam2, stronger effect = lower value): 0.986 | normalized growth (locus YEL003W, strain gim4, stronger effect = lower value): 0.944 | normalized growth (locus YEL037C, strain rad23, stronger effect = lower value): 0.936 | normalized growth (locus YEL061C, strain CIN8 (second series), stronger effect = lower value): 1.01 | normalized growth (locus YEL061C, strain CIN8, stronger effect = lower value): 0.989 | normalized growth (locus YER015W, strain faa2, stronger effect = lower value): 0.953 | normalized growth (locus YER016W, strain bim1, stronger effect = lower value): 0.961 | normalized growth (locus YER110C, stronger effect = lower value): 0.993 | normalized growth (locus YER111C, strain swi4, stronger effect = lower value): 1.02 | normalized growth (locus YER155C, strain BEM2 (second series), stronger effect = lower value): 0.707 (active) | normalized growth (locus YER155C, strain BEM2, stronger effect = lower value): 1.02 | normalized growth (locus YER167W, strain BCK2, stronger effect = lower value): 0.99 | normalized growth (locus YFR010W, strain ubp6, stronger effect = lower value): 0.878 (active) | normalized growth (locus YGL078C, strain dbp3, stronger effect = lower value): 0.994 | normalized growth (locus YGL086W, strain mad1, stronger effect = lower value): 0.986 | normalized growth (locus YGL167C, strain pmr1, stronger effect = lower value): 1.01 | normalized growth (locus YGL173C, strain kem1, stronger effect = lower value): 0.936 | normalized growth (locus YGL227W, strain vid30, stronger effect = lower value): 1.03 | normalized growth (locus YGL240W, strain doc1, stronger effect = lower value): 0.916 | normalized growth (locus YGL248W, strain PDE1, stronger effect = lower value): 0.979 | normalized growth (locus YGL253W, strain hxk2, stronger effect = lower value): 0.938 | normalized growth (locus YGR078C, strain PAC10, stronger effect = lower value): 0.967 | normalized growth (locus YGR135W, strain pre9, stronger effect = lower value): 0.926 | normalized growth (locus YGR229C, strain SMI1, stronger effect = lower value): 0.949 | normalized growth (locus YGR252W, strain gcn5, stronger effect = lower value): 0.782 | normalized growth (locus YHR013C, strain ard1, stronger effect = lower value): 1.02 | normalized growth (locus YHR027C, strain rpn1, stronger effect = lower value): 0.927 | normalized growth (locus YHR030C, strain SLT2, stronger effect = lower value): 0.995 and 0.973 | normalized growth (locus YHR079C, strain IRE1 (second series), stronger effect = lower value): 0.994 | normalized growth (locus YHR079C, strain IRE1, stronger effect = lower value): 0.942 | normalized growth (locus YHR094C, strain hxt1, stronger effect = lower value): 0.995 | normalized growth (locus YHR129C, strain ARP1, stronger effect = lower value): 0.987 | normalized growth (locus YHR142W, strain chs7, stronger effect = lower value): 0.915 | normalized growth (locus YHR200W, strain rpn10, stronger effect = lower value): 0.988 | normalized growth (locus YIL066C, strain RNR3, stronger effect = lower value): 0.968 | normalized growth (locus YIL073C, strain SPO22, stronger effect = lower value): 1.72 [resistant] (active) | normalized growth (locus YIL125W, strain kgd1, stronger effect = lower value): 0.995 | normalized growth (locus YIR030C, strain dcg1, stronger effect = lower value): 1 | normalized growth (locus YJL092W, strain hpr5, stronger effect = lower value): 0.936 | normalized growth (locus YJL095W, strain BCK1 (second series), stronger effect = lower value): 0.973 | normalized growth (locus YJL095W, strain BCK1, stronger effect = lower value): 1.01 and 0.96 | normalized growth (locus YJL115W, strain asf1, stronger effect = lower value): 1.02 | normalized growth (locus YJL129C, strain trk1, stronger effect = lower value): 0.885 | normalized growth (locus YJL134W, strain LCB3, stronger effect = lower value): 0.993 | normalized growth (locus YJL154C, strain vps35, stronger effect = lower value): 1.01 | normalized growth (locus YJL164C, strain tpk1, stronger effect = lower value): 0.937 | normalized growth (locus YJL166W, strain qcr8, stronger effect = lower value): 0.947 | normalized growth (locus YJL168C, strain set2, stronger effect = lower value): 0.997 | normalized growth (locus YJL187C, strain SWE1 (second series), stronger effect = lower value): 0.97 | normalized growth (locus YJR043C, strain POL32, stronger effect = lower value): 0.996 | normalized growth (locus YJR066W, strain TOR1, stronger effect = lower value): 0.93
